Assay results published in PubChem BioAssay.
Unmarked numbers belong to inactive results. The rule behind the calls is not given here.

biological target: Pantothenate synthetase (Mycobacterium tuberculosis (strain ATCC 25618 / H37Rv)) (UniProt P9WIL5); assay: Coupled enzyme confirmation of inhibitors against recombinant Mtb PanC (AID 375); conditions: coupled enzyme assay; at 10 µM, stronger effect = higher value;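 note: 0% = full reaction with vehicle and 100% = no enzyme background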
Sequence (P9WIL5 whole entry, looked up): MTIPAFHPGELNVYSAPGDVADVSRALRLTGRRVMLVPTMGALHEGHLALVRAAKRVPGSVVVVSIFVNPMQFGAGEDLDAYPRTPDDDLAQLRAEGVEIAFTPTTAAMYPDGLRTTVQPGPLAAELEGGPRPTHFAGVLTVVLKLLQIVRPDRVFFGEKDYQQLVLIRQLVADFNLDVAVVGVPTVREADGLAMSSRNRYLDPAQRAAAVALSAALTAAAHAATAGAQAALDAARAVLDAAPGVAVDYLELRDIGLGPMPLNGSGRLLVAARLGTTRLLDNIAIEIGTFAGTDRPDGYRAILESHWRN

`CC(C)c1ncc(C(O)c2cccc3ccccc23)n1C` (stereo not given) and `COc1ccc(NC(=O)CSc2nnc(-c3ccccc3C)n2C)cc1` are the same in inhibition: 0% for the first, 0% for the second.

First: Cc1cc(C)n(-c2nc3ccccc3c(=O)n2OCCOc2ccccc2)n1
Second: O=C(CSc1nc2ccccc2o1)Nc1ccccc1
The inhibition of the first is higher: 3% for the first, 0% for the second.

`CS(=O)(=O)Nc1ccc(C(=O)NCCc2ccccc2)cc1` and `COc1ccc(S(=O)(=O)Cc2ccc(C(=O)NCCc3ccc(S(N)(=O)=O)cc3)o2)cc1` are the same in inhibition: 0% for the first, 0% for the second.

Compared with `CCCCSc1nc2c(cnn2-c2ccc(F)cc2)c(=O)[nH]1`, `O=C(CCN1CCN(c2ccc(F)cc2)CC1)Nc1ccccc1F` is higher in inhibition: 0% for the first, 1% for the second.

Going from `O=C(Nc1ccc(F)cc1F)NC1CC(=O)N(Cc2ccccc2)C1` (stereo not given) to `O=C(c1ccccc1)c1ccc(N2CCOCC2)c(NC(=O)c2ccco2)c1`, the inhibition rises from 1% to 11%.

Going from `COc1ccc(-c2nn(-c3ccccc3)cc2/C=N/n2cnnc2)cc1OC` to `Cc1cc(N)n2nc(-c3ccccc3)cc2n1`, the inhibition falls from 9% to 0%.

`CCCN1C2=C(C(=O)CCC2)C(c2ccc(O)c(Br)c2)C2=C1CCCC2=O` and `Cc1ccccc1NS(=O)(=O)c1cc(C(=O)N2CCCC2)ccc1C` are the same in inhibition: 0% for the first, 0% for the second.

First: COc1cccc(N2C(=O)N(c3ccccc3Cl)C3CS(=O)(=O)CC32)c1 (stereo not given)
Second: COc1ccc(/C(O)=C2/C(=O)C(=O)N(CC3CCCO3)C2c2cccc(OC)c2)cc1 (stereo not given)
The inhibition of the first is higher: 3% for the first, 0% for the second.

Compared with `CCN1CCN(C(c2ccc(F)cc2)c2nnnn2Cc2cccs2)CC1` (stereo not given), `CCN1CCN(Cc2ccccc2NC(=O)Nc2ccc(C)cc2)CC1` is higher in inhibition: 0% for the first, 3% for the second.

First: COc1ccccc1N1CCN(C(=O)CN(Cc2ccc(Cl)cc2)S(C)(=O)=O)CC1
Second: O=C(Nc1ccc(N2CCCC2)cc1)c1ccc(Br)o1
The inhibition of the first is higher: 3% for the first, 0% for the second.

Compared with `COC(=O)c1cccc(Oc2nc3c(c(=O)n(C)c(=O)n3C)n2C(C)C)c1`, `COC(=O)c1cc(Br)c(=O)n(-c2ccc(OC)cc2)c1` is lower in inhibition: 1% for the first, 0% for the second.

Compared with `CC1CCN(c2nc3c(c(=O)[nH]c(=O)n3C)n2CCSc2ncccn2)CC1`, `Cc1ccc(F)cc1NC(=O)C1CCCN(c2ncccn2)C1` (stereo not given) is higher in inhibition: 0% for the first, 7% for the second.

`N#Cc1nc(-c2cccs2)oc1NCCc1ccccc1` and `O=C(NC(C(=O)c1ccccc1)N1CCOCC1)c1cccs1` (stereo not given) are the same in inhibition: 0% for the first, 0% for the second.

`CC1CCN(CC(O)COC2CCC(C(C)(C)C)CC2)CC1` (stereo not given) and `CC(=O)OCC(=O)[C@@]1(O)CC[C@H]2[C@@H]3CCC4=CC(=O)C=C[C@]4(C)[C@@]3(Cl)[C@@H](Cl)C[C@@]21C` are the same in inhibition: 0% for the first, 0% for the second.

Compared with `O=C(/C=N/O)NCc1ccncc1`, `CN1/C(=C\C(=O)C(F)F)C(C)(C)c2ccccc21` is lower in inhibition: 1% for the first, 0% for the second.

First: CCC1CCCCN1C(=O)CSc1nnc(-c2ccco2)o1 (stereo not given)
Second: Nn1c(SCC(=O)Nc2ccc(S(=O)(=O)N3CCCC3)cc2)nnc1C(F)(F)F
The inhibition of the first is higher: 1% for the first, 0% for the second.

`N[C@@H](Cc1cc(I)c(Oc2ccc(O)c(I)c2)c(I)c1)C(=O)O` and `CCOC(=O)c1cccc(NC(=O)CSc2nnc(-c3cccnc3)n2CC)c1` are the same in inhibition: 0% for the first, 0% for the second.

`CC(C)OC(=O)C1C2C=CC3(CN(Cc4cccs4)C(=O)C13)O2` (stereo not given) and `CC(=O)Nc1ccc(S(=O)(=O)NCc2cn3c(C)csc3n2)cc1` are the same in inhibition: 0% for the first, 0% for the second.

`COc1ccc(-c2nc3c(c(SCC(=O)N4CCOCC4)n2)COC(C)(C)C3)cc1` and `Cc1cccc(-c2cc3nc4c(c(N5CCOCC5)n3n2)CCCC4)c1` are the same in inhibition: 0% for the first, 0% for the second.

Going from `CN(CCO)CC(O)Cn1cnc2c1c(=O)n(C)c(=O)n2C` (stereo not given) (tested in a mixture with another compound) to `Cc1ccc(-c2nc(-c3cccnc3)no2)c(C)c1`, the inhibition rises from 0% to 5%.
